We go through 36 sequences from the supplement of paper PMC6555819.

In this test the test system is VDR:RXRa (NR concentration 270 nM, RXRa partner concentration 90 nM). Kind of test: PBM binding z-score (relative to random genomic background probes); higher = stronger binding; sequences stand for … in GC…GCGATTGACAGCGTAGAATGAAGG
In a few lines: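 Ligand-free nuclear receptor dimers were applied to custom Agilent 4×180K protein-binding microarrays whose double-stranded probes carried direct-repeat seeds, single-nucleotide variants, half-site ablations and random human genomic background sequences in 34-nt variable regions. Incubation lasted 1 h. Binding z-scores were computed against the random background probes from regression-normalized fluorescence.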
The sequence TCTCGGAGAACACGAAAGGTCAGAGCTCGACATC gave a PBM binding z-score of 2.22. Then ACTCGGAGGACATAGGTCAGAGCTACGCCAGTGA, with 1.03; and TCTGCTAGTTCAACGATGGTCAGCTAATCTGCTA, with 0.196. The sequence GCTCGGAGGAGAAGGTCAGAGCTTTGTCCGTAGA returned a PBM binding z-score of 0.324. CTTCCAAGGTCAAAGGTCAGTGAAGAGATGACGG showed a PBM binding z-score of 6.57. Then AGAACGCGGGCAATGAGTTGATAGCACGGGTGGC, with 1.56; and AATACAGGGACACTAGGCCAGAGTAGGTACGAAT, with -0.219; and ATCGAAAGGTCGACGAGGTGAGTATCCACCGTTT, with 5.24.

As to AGAATGAGGATACCAAAGATCAGGGAAACGCTTG, the PBM binding z-score is -0.361. Take CCTTACGGGCCACTGACAGGTTATAGCATTTGGA: the PBM binding z-score is -0.202. As for CCTCGGAGGACAACACGAGGTCAGAGCTGCCAGA, the figure is 2.72; as for CGAACTAGGGCAGAACAGGACAGTGAAGGATGAT, -0.31.

Turning to CATACAGGGTCAGCTAAGCCAGAGTAGGGACGGC, the PBM binding z-score came to 2.69.

On to GCTATTCGTTGAAAGGGCAACCGAATGATTCTCG, for which the PBM binding z-score stood at 0.306. Then CAAACTAGGTCACCGGAAGCTCAAAGTCCGCATG, with 2.23; and ATCGTAAGGTCGACGAGGTGAGTATACACCGTTT, with 4.52; and TGAATGAGGTTATAATATCAGGGAACGTTGCAAA, with 1.35. Sequence CCTACTGGGCCATCAGGTCCTTGATATCAACGTT gave a PBM binding z-score of -0.0448. As for TCTATTAGTTGATTGGGGCAACCGAAACAGCGGA, the figure is 0.952; as for ATCACTAGGTAAAGATAGTTCAGTGAATGCAAAT, 0.888. As for CCGAGTAGGTAATGGGGCATTCAGGCAACGGTGA, the figure is -0.509.

Turning to TCATATAGGTTAACAGGTGAAAGTCCGTAAGTTA, the PBM binding z-score is 2.04. Then TTACCAAGGTGAAAGTTCGTTGATGCACGCCTTG, with 2.12; and CCTCAAAGTTCAACTAAGGTAACGTAAAGCACGC, with 4.88.

Consider GAGACAGGGTCAGCTAGAGGCCAGAGTATGGAAA, for which the PBM binding z-score is 3.22. Then ATATGTAGGTTATCGGGGCATTCAGTTTGCGCAT, with 2.27; and CCTACTGGGCCATCAGGTTATTGATATCAACGTT, with 0.0822; and ATATGTAGGTTAGATCCGGGTCATTCAGGCTATG, with 3.5. As for AGTCAAGGTTCAGGACGAGGTAACGTAAAGCACG, the figure is 2.03.

Take TCATATAGGTAAAAGGTGAAAGACGGTGTGGTAA: the PBM binding z-score came out at 1.57. As for AGAACGAGGGCACGCTGAGTTAATAGCAGAGTAG, the figure is 1.69. For GCAGACAGGTGAAACGCAGGTATCTCAGGGTGGC, the PBM binding z-score is -0.475. Then ACTAGCAGGCCAAGGGACACTCAAGATTAGTCCG, with -0.487. Then ACTATGAGTTGAGACGAGGGCAACCGATAGGTTG, with 1.9. Then GGAACGAGGGCATTCGGGTTGATAGCATGGCGAT, with 4.61. For the sequence GCTATTAGTTGAACGGGCAACCGAATGATTCTCG, the PBM binding z-score is -0.187.
